Reference: PubChem BioAssay AID492952 (Southern Research Specialized Biocontainment Screening …, 2010)
Out of some 2,300 compounds screened, about 1,500 (65%) were called active. The rule behind the calls is not given here. So high a share suggests a set chosen from earlier hits. The list shows a part of the results. Where a call stands in place of a potency, no number is given. Potency and affinity values are given separately.

test: replicating M. tuberculosis growth inhibition, dose response, non-replicating M. tuberculosis project, H37Rv (AID 492952); settings: series mostly up to 50 µM;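 note: Mycobacterium tuberculosis grown in culture; growth inhibition read after a week of incubation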

Structure (SMILES)	outcome
CCN(CC)c1ccc(NC2CC(=O)N(CCc3ccc(OC)cc3)C2=O)cc1 (configuration not stated)	inactive
CC(C)(C)c1csc(NC(=O)c2ccccc2O)n1	inactive
O=C(NCc1ccc2c(c1)OCO2)c1ccc(Cl)s1	inactive
CCCNC(=O)N1CCC(c2ccc3c(c2)OCO3)CC1	inactive
O=C(CN1CCN(c2ccccc2O)CC1)Nc1ccc2c(c1)CCC2	inactive
Cc1ccc(NC(=O)COc2ccc3c(c2)CCC3)nc1	inactive
O=C1C=CC(=O)N1N(c1ccccc1)c1ccccc1	inactive
COc1ccc(C(=O)NNC2=C(C(=O)C(F)(F)F)CCC2)cc1	inactive
CC1C/C(=N/N2C(=O)CSC2=S)CC(C)(C)C1 (configuration not stated)	inactive
O=C(CN1CCN(c2ccc([N+](=O)[O-])cc2)CC1)Nc1ccccn1	inactive
Fc1ccc(N2CCN(Cc3nnc(-c4ccccc4)o3)CC2)cc1	inactive
O=C1CC(N2CCN(c3ccc(F)cc3)CC2)C(=O)N1Cc1ccccc1 (configuration not stated)	inactive
O=C1CCCC(O)=C1C=Nc1ccc2c(c1)oc1ccccc12	inactive
CCOC(=O)c1ccc(N=CC2=C(O)CC(C)(C)CC2=O)cc1	inactive
C/C(=N\NC(=O)c1nn(C)cc1Cl)c1ccncc1	inactive
O=C(Nc1ccc(Cl)cc1)C1CCCC1	inactive
CSc1nc(=S)cc(C)[nH]1	inactive
CCOC(=O)Cn1cc(C#N)c2ccccc21	inactive
CSc1nnc(Cc2ccc3c(c2)OCO3)o1	inactive
CC(C)c1ccc(OCC(=O)NC2=NCCS2)cc1	inactive
O=S(=O)(Nc1nccs1)c1ccc(NCc2cc(Br)cc(Br)c2O)cc1	inactive
COc1cc(C=O)ccc1OCCOCCOc1ccc(Cl)cc1	inactive
Cc1cccnc1NC(=O)C1COc2ccccc2O1 (configuration not stated)	inactive
CC(=O)c1cccc(NC(=O)C2COc3ccccc3O2)c1 (configuration not stated)	inactive
COc1ccc(NC(=O)C2COc3ccccc3O2)cc1 (configuration not stated)	inactive

Structure (SMILES)	outcome
Cc1ccccc1NC(=O)C1COc2ccccc2O1 (configuration not stated)	inactive
CCc1ccccc1NC(=O)C1COc2ccccc2O1 (configuration not stated)	inactive
O=C(COC(=O)c1ccccc1)NCc1cccs1	inactive
CCN(CC)C(=O)c1sc2nc(-c3ccccc3)ccc2c1N	inactive
C=CCn1c(O)c(C(C)=Nc2ccc(C(=O)OCC)cc2)c(=O)[nH]c1=O	inactive
Cc1cc(C)c2c(=O)n(CC(=O)Nc3cccc(Cl)c3C)sc2n1	inactive
CC1CCc2c(sc3nc(CSc4ncn[nH]4)[nH]c(=O)c23)C1 (configuration not stated)	inactive
Cc1ccc(CC(=O)Nc2ccc(Cl)cn2)cc1	inactive
Cc1ccc(NC(=O)CN(C)CC(=O)Nc2ccc(F)c(Cl)c2)cc1	inactive
COc1ccc(N2C(=O)CC(Sc3nc4ccccc4s3)C2=O)cc1OC (configuration not stated)	inactive
Cc1nc2ccc(NC(=O)COc3cccc(F)c3)cc2s1	inactive
N#Cc1cc(N)ccc1-n1cccc1	inactive
CCN1C(=O)CC(N2CCC(c3nc4ccccc4[nH]3)CC2)C1=O (configuration not stated)	inactive
CC(C)(C)NCc1cc(Br)ccc1OCc1cccs1	inactive
CCCCOC(=O)c1ccc(OC(=O)c2cccnc2)cc1	inactive
CC(C)CN1C(=O)/C(=C(/C#N)C(=O)NC2CCCCC2)c2ccccc21	inactive
COc1cccc2sc(Nc3nnc(-c4cccs4)o3)nc12	inactive
CC1(c2nnc(-c3ccc(F)cc3)o2)CC(c2cccc(Cl)c2)=NO1 (configuration not stated)	inactive
CC(C)(C)c1ccc2c(c1)OC(C(=O)N/N=C\c1ccccn1)CO2 (configuration not stated)	inactive
CCCOC(=O)c1cc(-c2ccc(C=O)o2)ccc1Cl	inactive
O=C(NNC(=O)C12CC3CC(CC(C3)C1)C2)c1cnccn1	inactive
O=C(COC(=O)CC12CC3CC(CC(C3)C1)C2)Nc1cccnc1Cl	inactive
O=C(NC(=S)Nn1cnc2c(cnn2-c2ccccc2)c1=O)c1ccccc1	inactive
CCC(C)c1ccc(O)c(/C=N/O)c1 (configuration not stated)	inactive
O=C(CCC1CCCCC1)NCc1ccc(F)cc1	inactive

Structure (SMILES)	outcome
CCOc1cccc2cc(C(=O)NCc3ccccc3)c(=N)oc12	inactive
CSc1ccccc1C(=O)NCc1ccc(S(N)(=O)=O)cc1	inactive
C/C(=N\NC(=O)c1ccc(CN2CCc3ccccc3C2)cc1)c1ccccc1O	inactive
O=C(Cc1ccc(F)cc1)Nc1ccc(Cl)cn1	inactive
O=C(c1ccco1)N1CCN(c2ccc(F)cc2)CC1	inactive
O=C(NCCC1CCCC1)c1cccs1	inactive
CC(=O)N1CCC(=NNC(=O)c2cccs2)CC1	inactive
O=C(COC(=O)C1CCCCC1)Nc1ccccc1OC(F)F	inactive
N/C(=N\OC(=O)CC1CCCCC1)c1ccncc1	inactive
O=C(COC(=O)CC1CCCC1)Nc1ccc(OC(F)F)cc1	inactive
Cc1ccc(CO/N=C/c2c(O)cc(C)oc2=O)cc1	inactive
O=C(Nc1ccccc1F)c1ccc(Br)o1	inactive
Cc1ccc(CCC(=O)Nc2ccccc2F)s1	inactive
NC(=O)C1CCN(C2CC(=O)NC2=O)CC1 (configuration not stated)	inactive
COc1ccc(OCCSc2nnc(Cc3cccc4ccccc34)n2N)cc1	inactive
N/C(=N\OC(=O)c1cccs1)c1ccccc1	inactive
CC1(C)CC(=O)C(C2NCCc3ccccc32)=C(O)C1 (configuration not stated)	inactive
Cc1cc(C(=O)NNc2cc(Cl)ccc2Cl)no1	inactive
CCCc1cc(C(=O)Nc2cccc(C(C)=O)c2)no1	inactive
O=C(Nc1ccccc1F)c1ccc(CSc2ccccc2)o1	inactive
O=C(CN1CCC(Cc2ccccc2)CC1)NC(=O)NC1CCCCC1	inactive
CC(C)[C@H]1CN=C2N(C[C@H](C)NC(=O)CCC3CCCCC3)[C@H](Cc3ccc(O)cc3)CN21	inactive
CCCC(=O)N1CCC(Cc2ccccc2)CC1	inactive
C[C@@H]1CN=C2N(CCNC(=O)CCC3CCCCC3)[C@H](Cc3ccc(O)cc3)CN21	inactive
COc1cc(C=O)ccc1OCCCCOc1ccccc1[N+](=O)[O-]	inactive

Structure (SMILES)	outcome
CCc1ccc(C2=C/C(=C/c3cccnc3)C(=O)O2)cc1	inactive
C/C(=N\Nc1ccc(Cl)cc1)c1c(O)cc(C)oc1=O	inactive
CN(C)c1ccc(NC(=O)COC(=O)c2cc(Cl)ccc2[N+](=O)[O-])cc1	inactive
O=C(Nc1cccc([N+](=O)[O-])c1)C1COc2ccccc2O1 (configuration not stated)	inactive
CC(C)NC(=O)C1COc2ccccc2O1 (configuration not stated)	inactive
O=C(Nc1ccc([N+](=O)[O-])cc1)C1COc2ccccc2O1 (configuration not stated)	inactive
O=C(Nc1ccc(Cl)cn1)C1COc2ccccc2O1 (configuration not stated)	inactive
Cn1cccc1/C=N\NC(=O)C1COc2ccccc2O1 (configuration not stated)	inactive
O=C(Nc1cccc(Cl)c1)C1COc2ccccc2O1 (configuration not stated)	inactive
COc1ccc2c([N+](=O)[O-])c(N3CCCC3)[nH]c2c1	inactive
COc1ccc(NC(=O)COc2ccccc2)cc1Cl	inactive
COC(=O)c1cccc(NC(=O)COc2cccc([N+](=O)[O-])c2)c1	inactive
CN(C)S(=O)(=O)Oc1ccc(C(=O)Nc2cccc(C(F)(F)F)c2)cc1	inactive
C=C(C)C1Cc2cc3ccc(=O)oc3cc2O1 (configuration not stated)	inactive
COCCNC(=O)CC(=O)N/N=C/c1cccc(C(=O)OC)c1	inactive
O=C(COC(=O)CCC(=O)c1ccc(F)cc1)Nc1ccccc1	inactive
O=C(CCc1c[nH]c2ccccc12)Nc1ncccc1O	inactive
COc1cccc(NC(=O)COC(=O)Cc2ccc(Br)cc2)c1	inactive
CC(=O)c1ccc(NC(=O)C(Cc2ccccc2)n2cccc2)cc1 (configuration not stated)	inactive
Cc1cc(C(=O)NNc2ccc(Cl)cc2)no1	inactive
COc1ccc(NC(=O)c2cc([N+](=O)[O-])ccc2O)cc1	inactive
Cc1ccc(CSCCNC(=O)c2cccc([N+](=O)[O-])c2)cc1	inactive
COc1ccc([C@@]2(O)c3c(ccc(CC=C(C)C)c3O)NC(=O)[C@@H]2OC)cc1	inactive
CN1/C(=C\C=N\NC(=O)c2cccnc2)C(C)(C)c2ccccc21	inactive
C/C(CC(=O)Nc1ccc(C)c(Cl)c1)=N\NC(=O)c1ccco1	inactive

Structure (SMILES)	outcome
CCc1cccc(OCCCn2ccnc2)c1	inactive
O=Cc1ccc(OC2OCCOC2Oc2ccc(C=O)cc2)cc1 (configuration not stated)	inactive
CC1=NN(C(=O)c2ccc(Cn3nc(C)c(Br)c3C)cc2)C(O)(C(F)(F)F)C1 (configuration not stated)	inactive
CC1=NN(C(=O)c2ccoc2C)C(O)(C(F)(F)F)C1 (configuration not stated)	inactive
CC1=NN(C(=O)c2cc(C)nn2C)C(O)(C(F)(F)F)C1 (configuration not stated)	inactive
O=C(c1ccccc1[N+](=O)[O-])N1N=C(c2ccccc2)CC1(O)C(F)(F)F (configuration not stated)	inactive
Cc1cc(C)cc(NC(=O)COC(=O)CC2CCCC2)c1	inactive
O=C(CC1CCCCC1)NCc1ccccc1	inactive
Cc1cc(Cl)ccc1NNC(=O)c1cccs1	inactive
CCN1CCN(Cc2cc(C(C)(C)C)c(O)c(C(C)(C)C)c2)CC1	inactive
COc1cc(CNCCNC(=O)c2nonc2N)ccc1OCc1ccc(Cl)cc1	inactive
O=C(NNc1ccc([N+](=O)[O-])cc1)C1CC1c1ccccc1 (configuration not stated)	inactive
CCOc1ccc(Cn2c(=O)oc3ccccc32)cc1	inactive
Cc1cccc(OCC(O)Cn2c(=N)n(Cc3ccccc3)c3ccccc32)c1 (configuration not stated)	inactive
Cc1ccc(C(=O)N2N=C(CC(C)C)CC2(O)C(F)(F)F)o1 (configuration not stated)	inactive
CCSc1nsc(NC(=O)Nc2ccc(F)cc2F)n1	inactive
O=C(C/C=N\OCc1ccc([N+](=O)[O-])cc1)Nc1ccc(Br)cc1	inactive
C=CCc1ccc2oc(C(=O)OCC)cc(=O)c2c1O	inactive
CCC1(O)CC(c2ccccc2)=NN1C(=O)c1ccccc1F (configuration not stated)	inactive
COc1ccc(/C=N/NC(=O)C(=O)NCc2cccnc2)cc1OC	inactive
O=Cc1ccnc(-c2ccc(OC(=O)c3ccco3)cc2)n1	inactive
COc1cc(/C=N/Nc2ccc(Cl)c(C(=O)O)c2)ccc1OC(=O)c1cccs1	inactive
